{"source": "PubChem BioAssay (Tox21)", "note": "Records with an inconclusive call do not appear. Values without a mark were called inactive. Calls come from the whole dose curve; as a rule, active = well fitted cell-killing curve with a large enough effect in the repeat runs; inconclusive = weak or mixed curves, or effect the other way; inactive = flat fitted curve, though single readings scatter. % is set by controls: 0 for no effect and ±100 for the full control effect."}
{"test": "qHTS RealTime-Glo MT Cell Viability Assay in HepG2 cells - 40 hour (AID 1224870); note: nearly all actives have a fitted effect of over 50% in size", "details": "RealTime-Glo luminescence; series mostly up to 76.8 µM; activity change, negative = cytotoxic: at the top concentration", "description": "National Center for Advancing Translational Sciences [NCATS]\nNIH Chemical Genomics Center [NCGC]\nU.S. Environmental Protection Agency [EPA]\nNational Institutes of Environmental Health Sciences [NIEHS]\nNational Toxicology Program [NTP]\nU.S. Food and Drug Administration [FDA]\nMeasure of cell viability is critical in the cell-base assay. Analysis of cell viability is necessary for the characterization of cell responses to cytotoxic drugs and environmental stress. A RealTime-Glo MT Cell Viability Assay to monitor cell viability in real time of continues cell culture during 40 hours of compound treatment was used to screen Tox21 10K library compounds in HepG2 cells. The RealTime-Glo MT Cell Viability Assay is a nonlytic, homogeneous, bioluminescent method to measure cell viability in real time using a simple, plate-based method. The assay involves adding NanoLuc luciferase and a cell-permeant prosubstrate to cells in culture. Viable cells reduce the proprietary prosubstrate to generate a substrate for NanoLuc luciferase. This substrate diffuses from cells into the surrounding culture medium, where it is rapidly used by the NanoLuc Enzyme to produce a luminescent signal. The signal correlates with the number of viable cells, making the assay well suited for cytotoxicity studies.\nTox21 Assay Protocol Summary:\nThe mixture of HepG2 cell suspension and reagents were dispensed at 600cells/6 ul/well in 1536-well tissue culture treated black solid bottom plates using a Multidrop dispenser. After the assay plates were incubated at a 37 C/5% CO2 incubator for 5 hours, 23 nL of compounds dissolved in DMSO, positive and negative controls was transferred to the assay plate by a pintool work station. The plates were incubated at 37 C for 40 hours. The luminescence intensity were measured at 0h, 8h, 16h, 24h, 32h and 40h time points using ViewLux plate reader during compound treatment."}
{"smiles": "Nc1nnnn1-c1ccccc1", "activity change, negative = cytotoxic": "0.0465% [at 35.3 µM]"}
{"smiles": "Cn1c(=O)c2c(ncn2CCO)n(C)c1=O", "activity change, negative = cytotoxic": "-0.63% [at 35.3 µM]"}
{"smiles": "N#Cc1ccccc1O", "activity change, negative = cytotoxic": "2.18%"}
{"smiles": "CC(C)c1ccc(C=O)cc1", "activity change, negative = cytotoxic": "3.41%"}
{"smiles": "COC(C)(OC)OC", "activity change, negative = cytotoxic": "0.445%"}
{"smiles": "O=C(Cl)c1ccccc1[N+](=O)[O-]", "activity change, negative = cytotoxic": "-3.36%"}
{"smiles": "CC(Oc1cc(Cl)ccc1Cl)C(=O)O", "note": "(stereo not given)", "activity change, negative = cytotoxic": "1.94%"}
{"smiles": "Nc1nc(-c2ccccc2)c(Br)c(=O)[nH]1", "activity change, negative = cytotoxic": "3.35% [at 35.3 µM]"}
{"smiles": "C=CC/C=C/C", "activity change, negative = cytotoxic": "-0.416%"}
{"smiles": "CC(C)(CO)C(O)C(=O)NCCCO", "note": "(stereo not given)", "activity change, negative = cytotoxic": "1.18%"}
{"smiles": "CC1(C)Oc2ccc(C#N)cc2[C@@H](N2CCCC2=O)[C@@H]1O", "activity change, negative = cytotoxic": "-0.441% [at 35.3 µM]"}
{"smiles": "N#Cc1cscn1", "activity change, negative = cytotoxic": "0.227%"}
{"smiles": "CCCCSCCCC", "activity change, negative = cytotoxic": "3.47%"}
{"smiles": "CC1(C)Cc2cccc(N)c2O1", "activity change, negative = cytotoxic": "0.0856%"}
{"smiles": "CCO", "activity change, negative = cytotoxic": "11.8%"}
{"smiles": "CC(N)CCCC(C)(C)O", "note": "(stereo not given)", "activity change, negative = cytotoxic": "0.014% [at 35.3 µM]"}
{"smiles": "O=C(O)c1cc2ccccc2nc1C(=O)O", "activity change, negative = cytotoxic": "-1.16%"}
{"smiles": "C=CCSSCCC", "activity change, negative = cytotoxic": "-0.633%"}
{"smiles": "CCC(C)C(C)=O", "note": "(stereo not given)", "activity change, negative = cytotoxic": "-0.662%"}
{"smiles": "CC(=O)OC(C)=O", "activity change, negative = cytotoxic": "2.47%"}
{"smiles": "OC1OCCOC1O", "note": "(stereo not given)", "activity change, negative = cytotoxic": "0.792%"}
{"smiles": "Cc1ccc(N)cc1S(=O)(=O)O", "activity change, negative = cytotoxic": "0.674%"}
{"smiles": "COC(=O)c1cc(Cl)cc(Cl)c1", "activity change, negative = cytotoxic": "1.21%"}
{"smiles": "CC12CCC(C1)C(C)(C)C2O", "note": "(stereo not given)", "activity change, negative = cytotoxic": "1.17%"}
{"smiles": "CCCCCCCCCOC(=O)c1ccccc1C(=O)OCCCCCCCCC", "activity change, negative = cytotoxic": "-0.775%"}
{"smiles": "CCCC(=O)OC/C=C(\\C)CCC=C(C)C", "activity change, negative = cytotoxic": "3.46%"}
{"smiles": "CC/C(C)=N\\O[Si](C)(O/N=C(\\C)CC)O/N=C(\\C)CC", "activity change, negative = cytotoxic": "-8.39%"}
{"smiles": "CC(=O)OCC(=O)Nc1cc(C#N)cc(NC(=O)COC(C)=O)c1Cl", "activity change, negative = cytotoxic": "0.225% [at 35.3 µM]"}
{"smiles": "CN(C)C(C)(C)CO", "activity change, negative = cytotoxic": "1.82%"}
{"smiles": "COc1ccc(CCO)cc1", "activity change, negative = cytotoxic": "1.23%"}
{"smiles": "CCCCOC(=O)C(C)O", "note": "(stereo not given)", "activity change, negative = cytotoxic": "3.12%"}
{"smiles": "CCCCOCC(C)O", "note": "(stereo not given)", "activity change, negative = cytotoxic": "0.473%"}
{"smiles": "CCC(C(=O)OCCN1CCOC(c2ccccc2)C1C)c1ccccc1", "note": "(stereo not given)", "activity change, negative = cytotoxic": "-7.49% [at 35.3 µM]"}
{"smiles": "CCc1occc(=O)c1O", "activity change, negative = cytotoxic": "-0.295%"}
{"smiles": "CCCCOCCOC(=O)COc1ccc(Cl)cc1Cl", "activity change, negative = cytotoxic": "1.01%"}
{"smiles": "CC(C)=CCC[C@@](C)(O)[C@H]1CC=C(C)CC1", "activity change, negative = cytotoxic": "-0.0307% [at 35.3 µM]"}
{"smiles": "CCOc1cccc(N)c1", "activity change, negative = cytotoxic": "3.7%"}
{"smiles": "CCCCCCCCCCOC(C)=O", "activity change, negative = cytotoxic": "-1.77%"}
{"smiles": "CCCCCCC1(C)CCC(=O)O1", "note": "(stereo not given)", "activity change, negative = cytotoxic": "0.381%"}
{"smiles": "COCCc1ccccn1", "activity change, negative = cytotoxic": "-0.0379% [at 35.3 µM]"}
